Compound activity deposited in PubChem BioAssay by National Center for Advancing Translational Sciences (NCATS).
A selection: hits, their analogues and other compounds. The true share with any hit is near 3.2%.
AmpC no deterg = AmpC beta-lactamase inhibition without detergent; P00811; AID 485341; actives 0.52% (n = 330,000); Potency, µM (highest dose often 57.1 µM), inactives show top-dose activity change, negative = inhibition, actives largely listed as inhibitors; AmpC nitrocefin hydrolysis, absorbance 480 nm, 0.0001% Triton;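 also: plate controls were no compound for no effect and no enzyme for full effect; nearly all actives have a fitted effect of over 20% in size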
Target sequence (P00811 whole entry, looked up): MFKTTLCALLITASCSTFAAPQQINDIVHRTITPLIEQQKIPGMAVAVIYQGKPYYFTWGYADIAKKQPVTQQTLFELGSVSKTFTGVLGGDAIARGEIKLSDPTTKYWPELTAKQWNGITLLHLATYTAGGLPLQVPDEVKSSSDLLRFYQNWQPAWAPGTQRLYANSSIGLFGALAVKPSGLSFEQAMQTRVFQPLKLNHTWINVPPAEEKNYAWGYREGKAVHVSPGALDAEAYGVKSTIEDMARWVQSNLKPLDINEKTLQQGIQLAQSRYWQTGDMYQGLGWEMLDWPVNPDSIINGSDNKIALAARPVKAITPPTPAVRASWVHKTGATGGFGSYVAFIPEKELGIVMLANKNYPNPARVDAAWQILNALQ
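20 mM phosphate pH 7.0 + 0.01% (detergent screen) or 0.0001% Triton X-100; 5.3 nM AmpC reagent; cpd preinc 15 min RT; nitrocefin (800 uM stock) to start; A480 q20 s × 4 min; Activity was normalised to no-enzyme and no-compound control wells.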
Sm TGR block = S. mansoni TGR enzyme inhibition. Q962Y6. actives 3% (n = 360,000). Potency, µM (series often up to 114 µM), without a hit: top-dose activity change, negative = inhibition, actives largely listed as inhibitors. purified TGR, DTNB reduction, TNB absorbance 405 nm; also: nearly all actives have a fitted effect of over 60% in size
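Kinetic colorimetric format: TGR-catalysed, NADPH-driven DTNB reduction monitored via TNB absorbance. Enzyme dispensed at 20 nM; compound exposure 15 min at room temperature before reaction start.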
AMA1 RON2 block = disrupts binding of P. falciparum AMA1 to RON2; Potency, µM (series often up to 58.2 µM), for inactives: at the highest dose activity change, negative = inhibition, hits mostly inhibitors; AID 720542; AlphaScreen AMA1-biotinylated RON2 peptide binding; actives 0.2% (n = 360,000);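 also: 0% = vehicle wells and -100% = peptide control; nearly all actives have a fitted effect of over 45% in size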
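AMA1 (3D7) with his tag at 25 nM final met compounds first, then biotinylated RON2 peptide at 25 nM; detection used donor plus acceptor beads, 10 µg/mL apiece, read by AlphaScreen after 30 min at room temperature.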
RE007 growth inh = less growth of the S. pombe RE007 Vpr strain | S. pombe RE007 Vpr strain, BacTiter-Glo ATP luminescence, 24 h | Potency, µM (doses to about 92.2 µM), for inactives: at the highest dose activity change, negative = less growth, most hits filed as inhibitors | actives 0.21% (n = 360,000); active = well fitted falling curve with a large enough effect; inconclusive = small, poorly fitted or top-dose-only effect; inactive = no such curve, though single readings can be large or run the other way; also: nearly all actives have a fitted effect of over 50% in size
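Fission yeast strain RE007, carrying one chromosomally integrated HIV-1 vpr copy, was seeded at OD 0.01 in PMG+AL medium with 23 nL pinned compound. After 24 h at 30 °C and 99% humidity, viability was read by BacTiter-Glo luminescence.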
AmpC detergent = AmpC beta-lactamase inhibition with detergent present; AmpC hydrolysis of nitrocefin, absorbance 480 nm, 0.01% Triton; actives 0.041% (n = 370,000); Potency, µM (series often up to 114 µM), for inactives: top-dose activity change, negative = inhibition, most hits filed as inhibitors; AID 485294;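 also: 0% = no-compound wells and -100% = no-enzyme wells; nearly all actives have a fitted effect of over 25% in size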
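AmpC (5.3 nM in the dispensed reagent) in 20 mM phosphate pH 7.0 with 0.01% (detergent screen) or 0.0001% Triton X-100 was preincubated with compounds for 15 min at room temperature. Nitrocefin was then added from an 800 uM solution, and hydrolysis was followed at 480 nm.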
* = called active by the depositor; ? = inconclusive; nt = no result given. Unless noted, calls follow the shape of the dose curve; as a rule, active = well fitted curve in the direction sought with a large enough effect; inconclusive = small, poorly fitted or top-dose-only effect, or another doubt; inactive = no such curve, though single readings can be large; an effect the other way counts as inactive or inconclusive. Unless noted, % is scaled to controls: 0 for no effect and ±100 for the full control effect; potency is read from the fitted curve at half-maximal effect.

SMILES	AmpC no deterg	Sm TGR block	AMA1 RON2 block	RE007 growth inh	AmpC detergent
O=C(CCc1nnc(-c2ccc3c(c2)OCO3)o1)NC(c1ccccn1)C(F)(F)F (centres undefined)	10%	5%	35%	40%	-11%
O=C(c1ccco1)C(O)c1ccco1 (centres undefined)	-20%	20µM*	-8%	nt	-6%
COc1cccc(CNS(=O)(=O)c2cnc(N)nc2)c1	nt	8%	nt	nt	2%
O=C(NCC#CCOCc1ccccc1)c1ccccc1	-27%	7.1µM*	26%	2%	-3%
Cc1ccc(S(=O)(=O)c2c(Nc3ccccc3)sc(C(=O)c3ccc4c(c3)OCO4)c2N)cc1	nt	-8%	nt	nt	29%
COc1ccc2c(c1)-c1c(sn(-c3ccc(OC)c(OC)c3)c1=S)C(C)(C)N2	2%	-2%	?	0%	?
CNCC(O)c1ccc(O)cc1 (centres undefined)	-3%	-19%	14%	-1%	?
CC(=O)Oc1ccc(N2C(=O)C3C(C2=O)C2(C)C=CC3(C)O2)cc1 (centres undefined)	-16%	0.63µM*	nt	nt	?
N[C@@H](Cc1c[nH]c2ccc(O)cc12)C(=O)O	-11%	0%	-2%	-20%	?
CN(Cc1ccco1)C(=O)CN1C(=O)NC(c2ccccc2)(c2ccccc2)C1=O	9%	35µM*	-16%	-7%	-7%
O=C1CCCC2=C1C(c1cccc(O)c1)c1c(ccc3ncccc13)N2 (centres undefined)	-39%	32µM*	-1%	-15%	-4%
CC(=O)Nc1cccc(NC(=S)Nc2ccc(F)c(Cl)c2)c1	-27%	28µM*	9%	0%	-4%
CCOC(=O)C1CCCN(c2c(NCCN(CC)c3ccccc3)c(=O)c2=O)C1 (centres undefined)	22µM*	18%	-3%	-7%	3%
Cc1nc(CCNC(=O)CC2C(=O)NCCN2Cc2ccc(F)cc2)sc1C (centres undefined)	5%	20µM*	5%	-5%	11%
CCOc1ccc(C(=O)NCCc2sc(-c3ccc(F)cc3)nc2C)cc1	nt	10%	nt	nt	19%
COc1ccccc1/C=N/OCc1cc(C(C)=O)ccc1OC	41%	11µM*	8%	5%	-7%
O=[N+]([O-])c1ccccc1/C=N\Nc1nccs1	-33%	11%	22%	9%	?
O=C(N/N=C/c1ccc(N2CCOCC2)o1)c1cccc(C(F)(F)F)c1	56%	11µM*	71%	5%	-5%
CC(=O)N1CC=CC1(CC(C)C)C(=O)NCCc1c[nH]c2ccccc12 (centres undefined)	-1%	-13%	0%	26%	-8%
c1ccc(-c2ccccc2OCCOCCN2CCc3ccccc3C2)cc1	147%	nt	-9%	-8%	4%
CCc1ccc(OCC(=O)Nc2cc(-c3nc4cc(C)ccc4o3)ccc2C)cc1	nt	1%	nt	nt	0%
COCc1cc(C)nc2c1C(=O)NC(c1ccc(C)cc1)N2Cc1ccccc1 (centres undefined)	nt	-1%	nt	nt	5%
CC[N+]1(C)CCC(O)(/C=C/c2ccccc2)C(C(=O)/C=C/c2ccccc2)C1 (centres undefined)	nt	nt	15%	8.9µM*	nt
CCn1nc(-c2ccccc2)c(-c2ccccc2)c(C(=O)Nc2ccc(S(N)(=O)=O)cc2)c1=O	nt	7%	nt	nt	-1%
CCOC(=O)Cn1c(=O)oc2cc(S(=O)(=O)N3CCn4c3nc3ccccc34)ccc21	22µM*	6%	-10%	-8%	-11%
SMILES	AmpC no deterg	Sm TGR block	AMA1 RON2 block	RE007 growth inh	AmpC detergent
CCN1CCN(Cc2nc3cc(NC(=O)c4cccc([N+](=O)[O-])c4)ccc3n2CC)CC1	nt	-1%	nt	nt	-12%
COc1ccc(C(=O)CCS(=O)(=O)c2ccc(C)cc2)cc1OC	1%	0.45µM*	-4%	?	4%
COc1ccccc1/C=C/C=N/N1CCN(c2ccccn2)CC1	-19%	-1%	-22%	-29%	-4%
CC(=O)N1CCc2c(sc3c2c(=O)n(-c2cccc(Cl)c2)c(=O)n3Cc2ccc(F)cc2Cl)C1	nt	10%	nt	nt	7%
CC(=O)NC(c1ccc(C(C)C)cc1)c1ccc2cccnc2c1O (centres undefined)	76%	0%	59%	?	-9%
CCOC(=O)c1ccc(NC(=O)CC2C(=O)OCCN2CC)cc1 (centres undefined)	-24%	22µM*	-17%	5µM*	2%
Cc1ccc(S(=O)(=O)NC(CC(=O)NC2CCCC2)c2ccco2)cc1 (centres undefined)	0.4µM*	1%	12%	11%	-4%
COc1ccc(C(=O)/C=C/c2cc(C(=O)O)cc3c2OCOC3)c(O)c1	-32%	?	-15%	-16%	?
CCOC(=O)C1(Cc2cccc(OC)c2)CCCN(C(=O)c2ccc(OC)o2)C1 (centres undefined)	69%	50µM*	-9%	-11%	6%
CCCc1cc(C(=O)NCCc2ccccc2)no1	11µM*	3%	8%	-30%	-4%
Cc1ccc(/C(C#N)=C\c2ccc(N3CCOCC3)o2)cc1	83%	3.2µM*	-8%	?	1%
O=C(NCc1ccc2c(c1)OCO2)c1nc(S(=O)(=O)Cc2ccccc2F)ncc1Cl	-31%	25µM*	-5%	2%	-2%
CN1CCC(OC(=O)COc2ccc(Br)cc2)CC1	1%	20µM*	-3%	-7%	2%
O=C1c2oc3ccccc3c(=O)c2C(c2cccc(O)c2)N1CCCN1CCOCC1 (centres undefined)	-29%	40µM*	-3%	19%	?
Cc1ccc(-c2cc3nc(-c4ccccc4)cc(C(F)(F)F)n3n2)cc1	nt	-16%	nt	nt	-4%
CC1(C)c2ccccc2N2CCC(=O)NC21/C=C/c1ccco1 (centres undefined)	19%	25µM*	-11%	-28%	-15%
Cc1cccc(NC(=O)Cn2nc(-c3ccco3)ccc2=O)c1C	-7%	32µM*	5%	26%	0%
Cc1c(C(=O)Nc2ccc(C(C)C)cc2)sc2nc[nH]c(=O)c12	nt	-3%	nt	nt	-3%
CCOc1ccc(N2C(=O)NC(=O)/C(=C\c3ccccc3[N+](=O)[O-])C2=O)cc1	-30%	?	-3%	-25%	0%
CCOC(=O)c1cc2occc2n1CC(=O)Nc1ccc(OC)cc1OC	-13%	20µM*	-19%	5%	?
